Experimental data reported in PubChem BioAssay AID1445 (SRMLSC, 2008).
The campaign covered roughly 220,000 compounds. About 910 (0.41%) were called active. For the sample, actives were picked, then their nearest neighbours and some compounds at random. Results with a measured potency or affinity are listed apart. A number with no mark means an inactive call.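 The calls were made as follows: active = primary inhibition above the hit cutoff, then over 50% inhibition at one or more dose response concentrations (cut at about 23% in these data, passing the limit was not always enough); inconclusive = conflicting primary data, or primary hits not chosen for dose response; inactive = low primary inhibition, or under 50% at every dose.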

Molecular target: Aminopeptidase N (Plasmodium falciparum (isolate 3D7)) (UniProt O96935)
Experiment: P. falciparum M1AAP inhibitors, biochemical, fluorogenic H-Leu-NHMec substrate, 1536-well (AID 1445);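 also: plate controls were DMSO full reaction for no effect and no enzyme background for full effect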
Details: recombinant M1AAP, H-Leu-NHMec fluorogenic kinetic assay; at 30 µM, hits give high values unless noted

Aminopeptidase N (Plasmodium falciparum (isolate 3D7)), sequence (O96935 whole entry, looked up): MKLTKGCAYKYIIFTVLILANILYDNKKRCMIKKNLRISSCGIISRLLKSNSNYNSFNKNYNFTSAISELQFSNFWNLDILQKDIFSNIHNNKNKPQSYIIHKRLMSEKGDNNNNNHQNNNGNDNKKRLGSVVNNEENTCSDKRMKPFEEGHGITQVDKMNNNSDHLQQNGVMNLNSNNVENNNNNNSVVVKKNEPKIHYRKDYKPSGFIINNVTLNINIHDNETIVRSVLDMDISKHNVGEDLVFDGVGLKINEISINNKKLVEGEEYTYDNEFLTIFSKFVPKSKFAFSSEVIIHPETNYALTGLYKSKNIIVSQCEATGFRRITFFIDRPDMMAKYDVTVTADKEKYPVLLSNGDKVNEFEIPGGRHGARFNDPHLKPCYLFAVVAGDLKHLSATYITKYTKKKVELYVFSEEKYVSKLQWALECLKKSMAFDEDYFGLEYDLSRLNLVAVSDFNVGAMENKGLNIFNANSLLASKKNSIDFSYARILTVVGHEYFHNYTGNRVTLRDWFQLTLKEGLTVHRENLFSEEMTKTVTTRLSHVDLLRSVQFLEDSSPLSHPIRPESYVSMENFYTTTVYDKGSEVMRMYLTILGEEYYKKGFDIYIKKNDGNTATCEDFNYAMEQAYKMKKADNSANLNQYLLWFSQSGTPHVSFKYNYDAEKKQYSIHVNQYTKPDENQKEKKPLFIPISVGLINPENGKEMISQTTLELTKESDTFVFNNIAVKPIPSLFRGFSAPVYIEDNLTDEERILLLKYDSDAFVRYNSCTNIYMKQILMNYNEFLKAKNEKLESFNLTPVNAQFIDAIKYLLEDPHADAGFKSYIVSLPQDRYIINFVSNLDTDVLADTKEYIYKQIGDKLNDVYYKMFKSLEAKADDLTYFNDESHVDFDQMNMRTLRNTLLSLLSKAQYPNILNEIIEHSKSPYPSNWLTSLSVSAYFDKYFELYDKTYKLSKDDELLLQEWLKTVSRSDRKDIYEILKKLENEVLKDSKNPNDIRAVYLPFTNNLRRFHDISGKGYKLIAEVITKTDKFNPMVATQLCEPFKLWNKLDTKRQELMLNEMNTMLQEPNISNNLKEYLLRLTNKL

Row | SMILES | inhibition
1 | COC(=O)CC(N)c1ccc(Br)cc1 (configuration not stated) | 3.11%
2 | COc1ccc(OC)c2c1sc(=NC(=O)C1CC1)n2C | 2.25%
3 | C/C(=N\NC(=O)c1ccccc1)c1cccc(Br)c1 | 4.52%
4 | C=CCNc1cc(C(F)(F)F)nc(-c2ccccn2)n1 | -2.8%
5 | Cc1ccc(S(=O)(=O)Nc2nc3n(n2)C(c2ccc(Cl)cc2)CC(=O)N3)cc1 (configuration not stated) | 4.26%
6 | CCOC(=O)N1CCN(c2cc(=O)n(-c3ccccc3Cl)c(=O)[nH]2)CC1 | -0.91%
7 | COCC(=O)NC1CCCCCC1 | 2.18%
8 | O=C(Nc1ccc(S(=O)(=O)NCc2ccco2)cc1)c1ccncc1 | 6.85%
9 | Cc1ccc(N(C(=O)C2CCC(=O)N2)C2(C(=O)NC3CCCCC3)CCCCC2)cc1 (configuration not stated) | 3.72%
10 | CC(C)c1nc(CNC(=O)CCc2nnc(-c3ccsc3)o2)cs1 | -9.81%
11 | CCOc1cc(C2C3=C(CC(C)(C)CC3=O)OC3=C2C(=O)CC(C)(C)C3)cc([N+](=O)[O-])c1O | 14.2%
12 | CCc1ccc(NC(=O)CSc2nc3n[nH]c(C)c3c(=N)n2-c2cccc(OC)c2)cc1 | 3.02%
13 | CCn1c(O)c(N=NC(=O)C(O)c2ccccc2)c2ccccc21 (configuration not stated) | 5.57%
14 | COc1ccc(/C=C/c2cc(C(F)(F)F)[nH]c(=O)n2)cc1OC | 10.6%
15 | Cc1ccc2c(CNCc3ccco3)cc(=O)oc2c1 | 7.2%
16 | COC1=C(Nc2ccccc2OC)C(=O)c2ccccc2C1=O | 7.8%
17 | CC(=O)c1cccc(-n2nnnc2SCC(=O)Nc2cccc(NC(=O)c3ccco3)c2)c1 | 8.36%
18 | Cc1ccc(-c2[nH]ncc2/C=C(\C#N)C(=O)NC2CCCCC2)cc1 | 24.9% (active)
19 | O=C(CNC(=O)c1ccccc1)N/N=C/c1cn[nH]c1-c1ccccc1 | 4.33%
20 | O=C(Nc1ccc2ncccc2c1)c1ccccc1Cl | 16.8%
21 | N/C(=N\OC(=O)Cc1ccccc1[N+](=O)[O-])c1ccccn1 | -2.27%
22 | Cc1ccc(NC(=O)N2CCC(C(=O)NCc3ccc(F)cc3)CC2)cc1 | 10.1%
23 | Cc1cccc(C)c1OCc1nc2ccccc2c(=O)n1/N=C/c1c[nH]c2ccccc12 | 5.57%
24 | COc1cc2c(cc1OC)C(c1cccs1)NCC2 (configuration not stated) | 0.84%
25 | COc1cc(/C=C(/C#N)c2nc(-c3cc4ccccc4oc3=O)cs2)cc([N+](=O)[O-])c1O | 11%

Row | SMILES | inhibition
26 | Cc1ccccc1NC(=O)CSc1nnc(-c2ccoc2C)n1CCc1ccccc1 | 8.39%
27 | Cc1ccc(-c2cc(-c3ccccc3)c3c(N)c(S(C)(=O)=O)sc3n2)cc1 | 14.5%
28 | Cn1c(=O)c(C(=O)COc2ccc(F)cc2Cl)c(N)n(Cc2ccccc2)c1=O | 6.9%
29 | CCCc1cc(=O)oc2cc(C)c(CN3CCCC3)c(O)c12 | 13.2%
30 | NS(=O)(=O)c1ccc(NC(=O)COC(=O)CCNC(=O)NC23CC4CC(CC(C4)C2)C3)cc1 | 2.67%
31 | COc1cccc(NC(=O)Cc2nnc(SCCOc3ccccc3)n2C)c1 | 8.03%
32 | Cc1cc(NC(=O)c2ccc(N3CCCC3)c([N+](=O)[O-])c2)no1 | -2.39%
33 | CCOc1cc(C(N)=O)cc(Br)c1OC | -3.95%
34 | N#Cc1c(NC(=O)CCN2C(=O)c3ccccc3C2=O)oc(-c2ccccc2)c1-c1ccccc1 | 5.82%
35 | C=CCN(C#N)c1nc(OC)nc(N2CCCC2)n1 | -0.65%
36 | O=C(Nn1c(Cc2ccccc2)nc2ccccc2c1=O)c1c(O)c2cccc3c2n(c1=O)CCC3 | -0.5%
37 | CC1CCCCN1Cc1c(O)ccc2c(=O)c(-c3nc4ccccc4s3)c(N)oc12 (configuration not stated) | 17.1%
38 | Cc1ccc(OCC(=O)Nc2ccccc2-c2ccccc2NC(=O)COc2ccc(C)cc2)cc1 | 3.53%
39 | C/C(CC(=O)Nc1ccccc1C)=N\NC(=O)Cc1csc(N)n1 | 5.41%
40 | CC(C)CCNC(=O)C(c1ccco1)N(CCCO)C(=O)Cn1nnc(-c2ccc(F)cc2)n1 (configuration not stated) | 2.71%
41 | Cc1cc(C)nc(N/N=C/c2ccccc2OCc2ccc(Br)cc2)n1 | 1.44%
42 | COc1ccc(C2C(C(=O)OCC(=O)Nc3ccc(C)cc3)CCC(=O)N2c2ccc(OC)cc2)cc1 (configuration not stated) | 23.9% (active)
43 | CC(CN1CCCC1)C(=O)NN (configuration not stated) | -2.99%
44 | CCC(=O)Oc1ccc2c(C)cc(=O)oc2c1C(=O)CC | 1.59%
45 | COc1cc(/C=C/C(=O)O)cc(S(=O)(=O)Nc2ccc(F)cc2)c1OC | 5.47%
46 | NC(=O)N/N=C/c1cn(-c2ccccc2)nc1-c1cccs1 | 4.92%
47 | CCC(C)Nc1nc(OC(C(F)(F)F)C(F)(F)F)nc(OC(C(F)(F)F)C(F)(F)F)n1 (configuration not stated) | 9.34%
48 | Cc1ccc(Cl)cc1NC(=O)COC(=O)C1CC1 | -9.09%
49 | Cc1ccc(NC(=O)CCNS(=O)(=O)c2ccc3c(c2)c(=O)n(C)c(=O)n3C)cc1C | 9.45%
50 | COc1cc(/C=C2\SC(c3ccc(C)cc3)=NC2=O)ccc1O | 9.74%

Row | SMILES | inhibition
51 | N#C/C(=N\Nc1ccccc1Cl)C(=O)c1ccccc1 | 12.7%
52 | Cc1cc(C)nc(NS(=O)(=O)c2ccc(N3C(=O)c4ccccc4C3=O)cc2)n1 | 0.35%
53 | NC(=O)c1c(NC(=O)COC(=O)c2ccc(S(=O)(=O)Nc3ccccc3)cc2)sc2c1CCCC2 | 6.65%
54 | CC(=O)NC(C)CCc1ccccc1 (configuration not stated) | -2.08%
55 | O=C(/C=C\Nc1ccc2c(c1)OCO2)c1ccc(Cl)s1 | 3.02%
56 | O=S(=O)(Nc1ncnc2sc3c(c12)CCC3)c1ccc(Cl)s1 | 20%
57 | Cc1nnc2sc(-c3ccccn3)nn12 | -1.47%
58 | Cc1cccc(C)c1NC(=O)CN1C(=O)S/C(=C\c2cccn2-c2cccc(C(=O)O)c2)C1=O | 8.9%
59 | O=C(N/N=C/c1cc(Br)ccc1O)Nc1ccccc1 | 2.93%
60 | Cc1cc(N2CCN(c3ccccn3)CC2)n2c(nc3ccccc32)c1C#N | -0.82%
61 | COc1ccc(S(=O)(=O)Nc2cc(Sc3ncn[nH]3)c(O)c3ccccc23)cc1 | 24.3% (active)
62 | CCOc1ccc(NC(=O)c2ccccc2NC(=O)CN(C)CC(=O)Nc2ccc(C)cc2)cc1 | 1.3%
63 | Cc1ccsc1/C=N/NC(=O)c1ccc([N+](=O)[O-])cc1 | 4%
64 | CCC(C)NC(=O)CSc1nc2ccsc2c(=O)n1NC(=O)c1ccccc1 (configuration not stated) | 15.2%
65 | NS(=O)(=O)c1cccc(NC(=O)COC(=O)CC2CC3CCC2C3)c1 (configuration not stated) | -2.75%
66 | CCc1ccc(N2CC(C(=O)Nc3cc(C)ccc3F)CC2=O)cc1 (configuration not stated) | 1.79%
67 | O=C(CCC1N=C2c3ccccc3N=C(SCc3ccc(Cl)cc3)N2C1=O)NCc1ccco1 (configuration not stated) | 11.4%
68 | CCCCC1NC(C(=O)O)CS1 (configuration not stated) | -4.57%
69 | COC(=O)/C(N=Nc1cccc(C(F)(F)F)c1)=C(\C)O | 8.29%
70 | Cc1nc(SCC(=O)Nc2ccccc2)c2oc3ccccc3c2n1 | -7.15%
71 | COc1ccccc1CNC(=O)C(Cc1c[nH]c2ccccc12)NC(=O)OCc1ccccc1 (configuration not stated) | 2.3%
72 | Cc1nc(N)nc(-c2ccccc2O)n1 | 7.96%
73 | Cc1cc(Cl)ccc1OCCCC(N)=O | 1.94%
74 | CCNC(=O)COC(=O)C1CCC(=O)N(c2ccc(OC)cc2)C1c1ccc(OC)cc1 (configuration not stated) | 12.7%
75 | O=C(CCCCn1c(=O)[nH]c2ccccc2c1=O)NCCc1c[nH]c2ccccc12 | 3.37%

Row | SMILES | inhibition
76 | O=C(Nc1ccccc1)Oc1ccccc1N1CCOCC1 | 2.65%
77 | CN(C(=O)c1ccccc1NC(=O)C(F)(F)F)c1ccccc1 | 4.16%
78 | CN(CC(=O)Nc1ccccc1C(=O)N1CCCC1)S(=O)(=O)c1ccc(Br)cc1 | -0.21%
79 | CN(C)c1ccc(NC(=O)CSc2nc(N)c(C(=O)Nc3ccc(N(C)C)cc3)s2)cc1 | -0.46%
80 | CC(=O)c1ccc(NC(=O)CSc2nnc(-c3ccco3)c(-c3ccco3)n2)cc1 | 9.65%
81 | O=C(Cn1cnc([N+](=O)[O-])n1)N/N=C/c1ccc(O)cc1O | 2.52%
82 | Nc1cc(N)nc(SCc2cccnc2)n1 | -6.1%
83 | O=C(c1ccco1)N1CCN(C(c2ccccc2Cl)c2nnnn2Cc2cccs2)CC1 (configuration not stated) | 1.56%
84 | O=C(c1ccc(C(F)(F)F)cc1)C1CCCN(C(=O)CN2C(=O)CSC2=O)C1 (configuration not stated) | -2.21%
85 | COc1cccc(NC(=O)C2CCCN(S(=O)(=O)c3cccc4cccnc34)C2)c1 (configuration not stated) | 4.01%
86 | Oc1ccc(C2=Nn3c(nnc3-c3ccco3)SC2)cc1O | 29.3% (active)
87 | C=C(C)c1cccc(C(C)(C)NC(=O)Nc2cc(C)ccn2)c1 | 14.8%
88 | COc1ccc(-c2nc(SCC(=O)NCc3ccco3)c(-c3ccccc3)[nH]2)cc1OC | 8.46%
89 | Cc1ccc(C(=O)Nc2ccccc2C(=O)N2CCCCCC2)cc1 | 4.87%
90 | COc1ccc(S(=O)(=O)N2CCN(C)CC2)cc1Br | -2.63%
91 | OCCNc1nc(OCC(F)(F)F)nc(N2CCN(C34CC5CC(CC(C5)C3)C4)CC2)n1 | 9.11%
92 | O=C(NCc1ccco1)C1CCCN(S(=O)(=O)c2cccc3nsnc23)C1 (configuration not stated) | 5.11%
93 | O=C1NCCCC1C(=O)N/N=C/c1ccccc1O (configuration not stated) | 9.72%
94 | CC1=NN(c2ccccc2)C(=O)C1C=Nc1ccc(N(C)C)cc1 (configuration not stated) | 12.8%
95 | Cc1ccc(CCNC(=O)c2cc(C)nn2-c2ccccc2)cc1 | 0.72%
96 | O=C(NNC(=O)c1cc(-c2ccccc2)nc2ccccc12)Nc1cccc(Cl)c1 | 6.82%
97 | O=C1C2=C(c3ccccc31)[N+](=O)[C@@H]1CCCC[C@@H]1N2[O-] | 8.78%
